A short description of assay [1]: NCI Yeast Anticancer Drug Screen. Data for the rad50 strain (AID 155).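 Further: 0% = growth of vehicle-only cultures of the same strain.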 As to conditions: S. cerevisiae rad50 strain growth inhibition, stronger effect = higher value. The procedure, abridged: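 DNA repair mutant yeast, compound exposure, growth read-out; inhibition is taken relative to vehicle.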
Assay [2] in a line: NCI Yeast Anticancer Drug Screen. Data for the mec2-1 strain (AID 157). To be noted: S. cerevisiae mec2-1 strain, stronger effect = higher value. The gist of the method:
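Strain: mec2-1 (DNA repair/cell cycle alteration). Compound exposure, then growth measured; inhibition expressed relative to vehicle.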

Assay [3] is described as follows: NCI Yeast Anticancer Drug Screen. Data for the sgs1 mgt1 strain (AID 161).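 Further: 0% = growth of cultures given vehicle only.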 As to conditions: S. cerevisiae sgs1 mgt1 strain, stronger effect = higher value. The procedure, abridged:
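Read-out: growth inhibition vs vehicle controls. Cells: mutant yeast strain deficient in DNA damage repair.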

A short description of assay [4]: NCI Yeast Anticancer Drug Screen. Data for the cln2 rad14 strain (AID 165).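 Further: 0% = growth equal to vehicle treated cultures.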 As to conditions: S. cerevisiae cln2 rad14 strain, stronger effect = higher value. The procedure, abridged: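 Compounds are applied to the cln2 rad14 yeast strain, and growth is then compared with that of vehicle-treated cultures to give inhibition.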
The nature of assay [5]: NCI Yeast Anticancer Drug Screen. Data for the bub3 strain (AID 167). To be noted: S. cerevisiae bub3 mutant strain, stronger effect = higher value. The procedure, abridged:
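In this screen, a yeast mutant lacking normal mitotic checkpoint function is challenged with compound. Relative growth versus vehicle gives the inhibition value.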

A short description of assay [6]: NCI Yeast Anticancer Drug Screen. Data for the wt2 strain (AID 169).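 Further: 0% = growth of vehicle-treated yeast cultures.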 To be noted: S. cerevisiae wt2 strain growth inhibition, stronger effect = higher value. The gist of the method:
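This strain belongs to a panel of yeast strains with defined genetic alterations in DNA damage repair or cell cycle control. Compounds are applied, and growth inhibition is measured against vehicle-treated cultures.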

Assay [7] is described as follows: NCI Yeast Anticancer Drug Screen. Data for the mlh1 rad18 strain (AID 175). As to conditions: S. cerevisiae mlh1 rad18 strain growth inhibition, stronger effect = higher value. The procedure, abridged: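 Read-out is yeast growth inhibition, calculated against vehicle-only controls. The compound was applied to a strain engineered with DNA damage repair alterations.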
[8] abbreviates: at 5.0 µM (retest, dose inferred, filed as 0.5).
Where [9] appears, read: at 50.0 µM (retest, dose inferred, filed as 5.0).

The record followed here is PubChem BioAssay (NCI).

Molecules are shown by their SMILES. “And” between values parts separate entries of the source, which are not always exact repeats. Identical values can stand only once. This is part of a sample that, as a whole, favours compounds with a hit. Of some 79,000 tested, about 15% had one in any assay. More than one record can exist for a structure, and the calls need not agree. The source made the active and inactive calls. No stated cut-off is given here; in the data, active means growth inhibition above about 70%; inactive means the rest.

`Cc1cc(O)c(C(C)C)cc1Cl`: the growth inhibition in assay [1] (setting [8]) is 5% (inactive); in assay [1] (setting [9]), 79% (active); in assay [1] (at 50.0 µM), 53.1% (inactive) and 98.7% (active); in assay [2] (setting [8]), 4% (inactive); in assay [2] (setting [9]), 90% (active); in assay [2] (at 50.0 µM) it was 41% (inactive) and 98.6% (active). The growth inhibition in assay [3] (setting [8]) is -6% (inactive); in assay [3] (setting [9]), 38% (inactive); in assay [3] (at 50.0 µM), 45.5% (inactive) and 99.2% (active); in assay [4] (setting [8]), -4% (inactive); in assay [4] (setting [9]) it was 48% (inactive); in assay [4] (at 50.0 µM) it was 4.75% (inactive) and 79.6% (active). In addition, the growth inhibition in assay [5] (setting [8]) is -4% (inactive); in assay [5] (setting [9]) it was 98% (active); in assay [5] (at 50.0 µM) it was 13.2% (inactive) and 97.5% (active).
With `CCCCCC(C)c1ccc(O)c(C)c1` (stereo not drawn), the growth inhibition was 49% (inactive) in assay [1] (setting [8]); 94% (active) in assay [1] (setting [9]); 81.7% (active) in assay [1] (at 50.0 µM); 49% (inactive) in assay [2] (setting [8]); 95% (active) in assay [2] (setting [9]); 56.2% (inactive) in assay [2] (at 50.0 µM). Moreover, the growth inhibition in assay [3] (setting [8]) is -10% (inactive); in assay [3] (setting [9]) it was 43% (inactive); in assay [3] (at 50.0 µM), 68.9% (inactive); in assay [4] (setting [8]), 41% (inactive); in assay [4] (setting [9]), 75% (active); in assay [4] (at 50.0 µM), 61.7% (inactive). For the same molecule, the growth inhibition was 32% (inactive) in assay [5] (setting [8]); 55% (inactive) in assay [5] (setting [9]); 86.1% (active) in assay [5] (at 50.0 µM); 4% (inactive) in assay [6] (at 1.2 µM); -2% (inactive) in assay [6] (at 3.7 µM); -6% (inactive) in assay [6] (at 11.0 µM). Moreover, the growth inhibition was 0% (inactive) in assay [6] (at 33.0 µM); 99% (active) in assay [6] (at 100.0 µM); 45% (inactive) in assay [7] (setting [8]); 99% (active) in assay [7] (setting [9]); 72.5% (active) in assay [7] (at 50.0 µM).
As to `Cc1nc(N=C(N)N)nc2ccc3ccccc3c12`, the growth inhibition is 39% (inactive) in assay [1] (setting [8]); 38% (inactive) in assay [1] (setting [9]); 80.8% (active) in assay [1] (at 50.0 µM); 43% (inactive) in assay [2] (setting [8]); 69% (inactive) in assay [2] (setting [9]); 37.9% (inactive) in assay [2] (at 50.0 µM). Besides, the growth inhibition in assay [3] (setting [8]) is -13% (inactive); in assay [3] (setting [9]), 98% (active); in assay [3] (at 50.0 µM), 64.7% (inactive); in assay [4] (setting [8]) it was 62% (inactive); in assay [4] (setting [9]), 99% (active); in assay [4] (at 50.0 µM), 34.8% (inactive). Also, the growth inhibition is -14% (inactive) in assay [5] (setting [8]); 96% (active) in assay [5] (setting [9]); 63.9% (inactive) in assay [5] (at 50.0 µM); 6% (inactive) in assay [6] (at 1.2 µM); 12% (inactive) in assay [6] (at 3.7 µM); 0% (inactive) in assay [6] (at 11.0 µM). For the same molecule, the growth inhibition in assay [6] (at 33.0 µM) was 30% (inactive); in assay [6] (at 100.0 µM) it was 97% (active); in assay [7] (setting [8]) it was 28% (inactive); in assay [7] (setting [9]), 34% (inactive); in assay [7] (at 50.0 µM) it was 69.6% (inactive).
Turning to `O=[N+]([O-])c1cc2c(cc1S(=O)(=O)O)C1C(C3C2C2(Cl)C(Cl)=C(Cl)C3(Cl)C2(Cl)Cl)C2(Cl)C(Cl)=C(Cl)C1(Cl)C2(Cl)Cl` (stereo not drawn), the growth inhibition in assay [1] (setting [8]) was -3% (inactive); in assay [1] (setting [9]), 10% (inactive); in assay [1] (at 50.0 µM), 66.2% (inactive); in assay [2] (setting [8]), -10% (inactive); in assay [2] (setting [9]), 26% (inactive); in assay [2] (at 50.0 µM), 69.9% (inactive). In addition, the growth inhibition in assay [3] (setting [8]) is 22% (inactive); in assay [3] (setting [9]), 41% (inactive); in assay [3] (at 50.0 µM), 72.5% (active); in assay [4] (setting [8]) it was 34% (inactive); in assay [4] (setting [9]), 41% (inactive); in assay [4] (at 50.0 µM), 54.2% (inactive). The growth inhibition was -1% (inactive) in assay [5] (setting [8]), 44% (inactive) in assay [5] (setting [9]) and 71.2% (active) in assay [5] (at 50.0 µM).
On to `Cc1ccc(OC(=O)c2ccc(N)cc2O)cc1`, for which the growth inhibition in assay [1] (setting [8]) is 48% (inactive); in assay [1] (setting [9]), 86% (active); in assay [1] (at 50.0 µM), 45.1% (inactive); in assay [2] (setting [8]), 83% (active); in assay [2] (setting [9]), 90% (active); in assay [2] (at 50.0 µM) it was 68.2% (inactive). Further, the growth inhibition in assay [3] (setting [8]) is -3% (inactive); in assay [3] (setting [9]), 93% (active); in assay [3] (at 50.0 µM), 42.5% (inactive); in assay [4] (setting [8]), 39% (inactive); in assay [4] (setting [9]), 97% (active); in assay [4] (at 50.0 µM), 42.2% (inactive). In addition, the growth inhibition is 24% (inactive) in assay [5] (setting [8]); 90% (active) in assay [5] (setting [9]); 77.7% (active) in assay [5] (at 50.0 µM); 0% (inactive) in assay [6] (at 1.2 µM); -4% (inactive) in assay [6] (at 3.7 µM); 15% (inactive) in assay [6] (at 11.0 µM). For the same molecule, the growth inhibition in assay [6] (at 33.0 µM) is 43% (inactive); in assay [6] (at 100.0 µM), 86% (active); in assay [7] (setting [8]), 33% (inactive); in assay [7] (setting [9]) it was 97% (active); in assay [7] (at 50.0 µM), 53.3% (inactive).
As for `CC12CCCCC1C/C(=N/NC(N)=O)CC2` (stereo not drawn), the growth inhibition in assay [1] (setting [8]) is -135% (inactive); in assay [1] (setting [9]), -78% (inactive); in assay [1] (at 50.0 µM), 8.9% (inactive) and 3.8% (inactive); in assay [2] (setting [8]) it was -52% (inactive); in assay [2] (setting [9]), -45% (inactive); in assay [2] (at 50.0 µM) it was 13.1% (inactive) and 1.25% (inactive). Also, the growth inhibition was -64% (inactive) in assay [3] (setting [8]); -54% (inactive) in assay [3] (setting [9]); -5.85% (inactive) and -9.35% (inactive) in assay [3] (at 50.0 µM); -58% (inactive) in assay [4] (setting [8]); -42% (inactive) in assay [4] (setting [9]); 41.9% (inactive) and -25.8% (inactive) in assay [4] (at 50.0 µM). In addition, the growth inhibition in assay [5] (setting [8]) is -62% (inactive); in assay [5] (setting [9]), -49% (inactive); in assay [5] (at 50.0 µM), -4.1% (inactive) and -11.3% (inactive).
In the case of `COc1nc(N)c(NC2OCC(O)C(O)C2O)c(=O)n1C` (stereo not drawn), the growth inhibition in assay [1] (at 50.0 µM) is -32.8% (inactive) [middle of 5 runs].
On to `Cc1nc2cc(Cl)ccc2n1-c1ccccc1`, for which the growth inhibition is 39% (inactive) in assay [1] (setting [8]); 92% (active) in assay [1] (setting [9]); 66.9% (inactive) in assay [1] (at 50.0 µM); 38% (inactive) in assay [2] (setting [8]); 98% (active) in assay [2] (setting [9]); 17% (inactive) in assay [2] (at 50.0 µM). The growth inhibition is -7% (inactive) in assay [3] (setting [8]); 94% (active) in assay [3] (setting [9]); 77.2% (active) in assay [3] (at 50.0 µM); 32% (inactive) in assay [4] (setting [8]); 99% (active) in assay [4] (setting [9]); 44% (inactive) in assay [4] (at 50.0 µM). In addition, the growth inhibition in assay [5] (setting [8]) was 4% (inactive); in assay [5] (setting [9]), 97% (active); in assay [5] (at 50.0 µM) it was 76.5% (active); in assay [6] (at 1.2 µM), 7% (inactive); in assay [6] (at 3.7 µM) it was 11% (inactive); in assay [6] (at 11.0 µM), 9% (inactive). Moreover, the growth inhibition in assay [6] (at 33.0 µM) is 37% (inactive); in assay [6] (at 100.0 µM), 96% (active); in assay [7] (setting [8]), 36% (inactive); in assay [7] (setting [9]) it was 85% (active); in assay [7] (at 50.0 µM), 60.2% (inactive).
